Assay outcomes deposited in PubChem BioAssay by National Center for Advancing Translational Sciences (NCATS).
G9a inh – G9a (human) methyltransferase inhibition; G9a H3K9 monomethylation, AlphaScreen, 2 h; Potency, µM (highest dose often 102 µM), hits mostly inhibitors; hit rate 8.8% among 350,000; AID 504332; further: nearly all actives have a fitted effect of over 75% in size
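Step 1: enzyme (final 20 nM) with compound, 15 min RT. Step 2: substrate peptide 500 nM and SAM 20 uM, 2 h RT. Step 3: anti-H3K9me1 antibody and AlphaScreen beads, 10 min, then plate read.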
HP1b binding inh – inhibitors of HP1-beta chromodomain binding to methylated histone tails. hit rate 0.56% among 390,000. Potency, µM (series often up to 114 µM), actives largely listed as inhibitors. AlphaScreen HP1-beta / biotin-H3K9me3 peptide binding. P83916; further: nearly all actives have a fitted effect of over 70% in size
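Compound inhibition of the preformed complex between 50 nM HP1-beta and 50 nM biotinylated H3K9me3 peptide was read by AlphaScreen. Buffer was PBS pH 7.4 with 0.01% Tween-20. Incubations ran 30 min at room temperature, with 10 ug/mL donor/acceptor beads.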
JMJD2A Tudor inh – blocks the human JMJD2A Tudor domain | AlphaScreen JMJD2A-Tudor / H3K4me3 peptide binding | Potency, µM (doses to about 114 µM), usual class: inhibitors | hit rate 4.4% among 390,000; further: nearly all actives have a fitted effect of over 50% in size
BAZ2B inh – inhibitors of human BAZ2B bromodomain; Potency, µM (top dose mostly 114 µM), actives largely listed as inhibitors; Q9UIF8; hit rate 4.4% among 360,000; AlphaScreen BAZ2B-H3K14Ac peptide displacement; further: nearly all actives have a fitted effect of over 60% in size
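BAZ2B (50 nM) with biotin-H3(5-23)K14Ac peptide (50 nM) in PBS pH 7.4, 0.01% Tween-20, preformed 30 min, then compound 30 min at room temperature; top concentration 110uM. AlphaScreen streptavidin donor/nickel chelate acceptor beads (10 ug/mL final), 20 min dark, signal read.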
GLS inhibitor – blocks human kidney-isoform glutaminase activity; O94925; GLS enzymatic activity, qHTS titration; Potency, µM (highest dose often 45.5 µM), most hits filed as inhibitors; hit rate 0.21% among 410,000; AID 624170
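hKGA; 45 mM KH2PO4 pH 8.2 + 0.02% Tween-20; cpd via pin tool; 1 mM Gln soln; GluOx/HRP/Amplex Red; RT 30 min; fluor. t0 & final.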
Of the large screens only hits and unclear results are named; the others gave an inactive call; ! = repeats disagree. Compounds with a hit are over-represented: about 10% of the library has one in this group of screens. The call rests on the fitted dose curve; in most records, active means well fitted curve in the direction sought with a large enough effect; inconclusive means small, poorly fitted or top-dose-only effect, or another doubt; inactive means no such curve, though single readings can be large; an effect the other way counts as inactive or inconclusive.

CCCCC(=O)Nc1ccc(C(=O)Nc2ccc(OC)cc2[N+](=O)[O-])cc1	none
CCCCCC(=O)Nc1ccc(N2CCOCC2)c(S(=O)(=O)Nc2ccc(OC)cc2)c1	G9a inh 11.2µM
N#CCCn1cc(C(CC(=O)c2ccc(Br)cc2)C(=O)O)c2ccccc21 (stereo not given)	G9a inh inconclusive, BAZ2B inh inconclusive
O=C(CSc1ncnc2c1cnn2-c1ccc(F)cc1)NCc1ccc2c(c1)OCO2	none
S=c1c2c(nc3nc[nH]n13)CCC2	JMJD2A Tudor inh 6.3µM, BAZ2B inh 45µM (no result: G9a inh)
COc1ccc(NC2CCCN(C(=O)CCN3CCOCC3)C2)cc1 (stereo not given)	G9a inh inconclusive
COc1ccc(NS(=O)(=O)c2ccc3c(c2)n(C)c(=O)n3C)cc1	G9a inh inconclusive
CCOC(=O)C1(Cc2cccc(Cl)c2)CCCN(C(=O)c2cc(CC)on2)C1 (stereo not given)	none
Cc1c(Br)c([N+](=O)[O-])nn1CC(=O)Nc1ccc(Cc2ccncc2)cc1	G9a inh 45µM, BAZ2B inh inconclusive
c1ccc(SCCN2CCc3ccccc3C2)cc1	G9a inh 40µM, JMJD2A Tudor inh 25µM
CCOC(=O)N1CCN(S(=O)(=O)c2ccc(NC(C)=O)cc2)CC1	none (no result: G9a inh)
CC1CC(C)CN(C(=O)CSc2nnc(-c3ccco3)o2)C1 (stereo not given)	none
O=C(CSCc1ccccc1)Nc1cc([N+](=O)[O-])ccc1F	G9a inh 32µM, BAZ2B inh inconclusive
Cc1ccccc1C(=O)Nc1ccc(N(C)C)c2ccccc12	none
CC1(C(=O)NS(=O)(=O)c2ccccc2)CCN1C(=O)C1(c2ccc(Cl)cc2)CC1 (stereo not given)	none (no result: G9a inh, HP1b binding inh, JMJD2A Tudor inh, BAZ2B inh)
O=C(NCCC1=CCCCC1)c1coc(=O)c(Br)c1	none
Cc1ccc(C)c(Nc2nc3c(S(=O)(=O)c4ccc(C(C)C)cc4)nnn3c3ccsc23)c1	BAZ2B inh 79µM
CC1=Nc2ccccc2/C1=C/c1c(C)[nH]c2ccccc12	HP1b binding inh inconclusive, JMJD2A Tudor inh 56µM (no result: G9a inh, BAZ2B inh)
Cc1c(C(=O)Nc2cc(F)ccc2F)sc2nc(-c3ccc(F)cc3)cn12	none
Cc1ccc(NC(=O)[C@H](Cc2c[nH]c3ccccc23)NC(=O)[C@@H]2Cc3ccccc3CN2)c(C)c1	BAZ2B inh inconclusive
CCN1CCN(CCC2Oc3cc([N+](=O)[O-])ccc3NC2=O)CC1 (stereo not given)	G9a inh inconclusive
COC(=O)CCC(=O)OC1(C)C(=O)C=C2C=C(c3ccsc3)OC=C2C1=O (stereo not given)	HP1b binding inh inconclusive, JMJD2A Tudor inh 50µM, GLS inhibitor 13µM (no result: G9a inh, BAZ2B inh)
O=C(c1ccc(F)cc1)N1CCCC(c2nc(-c3ccncc3)no2)C1 (stereo not given)	none
COc1ccc(CCNC(=O)CC2Oc3ccc(Cl)cc3NC2=O)cc1OC (stereo not given)	G9a inh 79µM
COc1ccc(/C=C/C(=O)NC(=S)NNC(=O)c2ccco2)cc1OC	G9a inh 35µM
COc1ccc(/C=N/NC(=O)c2cccc(S(=O)(=O)N3CCCC3)c2)cc1O	none
CCOC(=O)N1CCC(NC(=O)c2cc(C(=O)Nc3ccc(F)cc3F)ccc2CO)CC1	none
C=CCN1C(=O)c2ccc(C(=O)N(C)CC(=O)Nc3c(C)cccc3C)cc2C1=O	G9a inh 50µM
Cc1ccc(S(=O)(=O)NN2C(=O)/C(=C/c3cccc(F)c3)SC2=S)cc1	BAZ2B inh inconclusive
Cc1nc2ccc(S(=O)(=O)N(CC(=O)Nc3cccc(C)c3C)Cc3ccccc3)cc2s1	none
COc1cc2[nH]c(=S)n(C3CC3)c(=O)c2cc1OC	G9a inh 18µM, GLS inhibitor inconclusive
S=c1[nH]nc(-c2cc(-c3ccccc3)n[nH]2)n1/N=C/c1ccccc1	JMJD2A Tudor inh 56µM
COc1cc(OC)c(NC(c2nnc(-c3ccccc3)o2)c2ccc(F)cc2Cl)cc1Cl (stereo not given)	G9a inh 11.2µM, JMJD2A Tudor inh inconclusive, BAZ2B inh inconclusive
CN(C)c1ccc(N=Nc2cccc3ccoc23)cc1	G9a inh 6.3µM, HP1b binding inh 18µM, JMJD2A Tudor inh 25µM, BAZ2B inh 5.6µM
COCCn1c(-c2ccccc2)csc1=Nc1cccnc1	G9a inh 39.8µM, HP1b binding inh inconclusive, JMJD2A Tudor inh inconclusive, BAZ2B inh 39.8µM
COc1ccc(-c2cc(-c3nc4ccccn4c3NCc3ccccc3)ccc2OC)cc1	HP1b binding inh inconclusive, JMJD2A Tudor inh 32µM (no result: G9a inh, BAZ2B inh)
CC(C)CNC(=S)Nc1ccc(S(N)(=O)=O)cc1	G9a inh 40µM
CCOc1ccccc1NC(=O)CC1Nc2ccccc2NC1=O (stereo not given)	G9a inh 14µM
NC(=O)c1sc2cc(C(F)(F)F)cnc2c1-c1ccccc1	none (no result: G9a inh)
CC(C)Oc1ccc(/C(O)=C2/C(=O)C(=O)N(CCN3CCNCC3)C2c2ccc(C(C)C)cc2)cc1 (stereo not given)	none
CCN(CC)S(=O)(=O)c1ccc(C(=O)Nc2nnc(CSC)o2)cc1	BAZ2B inh 79.4µM
O=C(c1ccc2nccnc2c1)N1CCN(c2ccccc2)CC1	none (no result: G9a inh)
Nc1c(/C=C2/C=CC(=O)C(O)=C2)c(=O)nc2sc(CC(=O)N3CCOCC3)nn12	HP1b binding inh inconclusive, JMJD2A Tudor inh 20µM (no result: G9a inh, BAZ2B inh)
COc1ccccc1OCc1ccc(C(=O)NCC(C)C)o1	none
CCOC(=O)N1CCc2c(sc(NCc3ccc(N(CC)CC)cc3)c2C(=O)Nc2cc(OC)ccc2OC)C1	G9a inh 7.08µM, HP1b binding inh inconclusive, JMJD2A Tudor inh inconclusive, BAZ2B inh 7.94µM
COc1ccc(NC(=O)COC(=O)Cn2nnc3ccccc32)cc1	none
Cc1ccccc1C(=O)NNC(=S)NC(=O)c1ccc(Cl)cc1Cl	G9a inh inconclusive
COc1cc(/C=N\NC(=O)c2ccc(-c3ccccc3)cc2)ccc1OCC(N)=O	JMJD2A Tudor inh 89µM
O=C(CNc1ccc2ccccc2c1)N/N=C/c1ccncc1	G9a inh 1.4µM
Cn1c(=O)c(C(=O)COC(=O)c2cc(-c3ccccc3)nc3ccccc23)c(N)n(Cc2ccccc2)c1=O	G9a inh 79µM, BAZ2B inh inconclusive (no result: HP1b binding inh, JMJD2A Tudor inh, GLS inhibitor)
Oc1ccccc1Nc1nc(NCC2CCCO2)c2ccccc2n1 (stereo not given)	G9a inh 50µM, BAZ2B inh inconclusive
COc1cc(/C=N/NC(=O)c2ccccc2O)ccc1OCC(=O)Nc1ccccc1	BAZ2B inh 79µM
CCOC(=O)c1cn(CC(=O)Nc2ccc3c(c2)OCCO3)nn1	none
O=[N+]([O-])c1cc2c(cc1/C=N/NS(=O)(=O)c1ccc(Br)cc1)OCO2	G9a inh 11µM, HP1b binding inh inconclusive
CC(Oc1ccc(Cl)cc1Cl)C(=O)Nn1cnnc1 (stereo not given)	none
Nc1ccccc1N=Cc1ccc(-c2cccc(Cl)c2)o1	G9a inh inconclusive
COc1cccc(-c2cc(C(=O)NCc3ccccc3)[nH]n2)c1	none
COc1ccc(CC(=O)NNC(=O)CSc2nnc(Cc3ccc(OC)cc3)n2-c2ccccc2)cc1	G9a inh 10µM
CCCCN(C)C(=O)C1CCN(Cc2ccc(OCc3ccccc3)cc2)CC1	G9a inh inconclusive, JMJD2A Tudor inh 3.55µM, BAZ2B inh inconclusive
CCOC(=O)Nc1ccc(S(=O)(=O)Nc2cc(C)on2)cc1	none
